What follows are compounds tested against PEG-3 (UniProt Q6IN02) (assay: GAPDH versus PEG-3 reporter suppression – cell-based, luminescence, counter-screen for PEG-3 promoter inhibitor project, SAR follow-up (AID 651551)). Settings: HeLa PEG-Prom / GAPDH luciferase reporter, 6 or 24 h, run 3, 24 h; at 99 µM (top of the series).
Cc1cc(NC(=O)c2ccccc2)n(-c2nc3ccccc3n2C)n1 gave an inhibition % (higher = more inhibition) of 3.97%. Compound Cc1cc(NC(=O)c2ccccc2C(F)(F)F)n(-c2nc3ccccc3[nH]2)n1 has an inhibition % (higher = more inhibition) of 94.1%. Work on CCn1nc(C(=O)Nc2nc(-c3ccccn3)cs2)c2ccccc2c1=O yielded an inhibition % (higher = more inhibition) of 39.1%. Cc1cc(NC(=O)c2ccccc2)n(-c2nc3ccccc3[nH]2)n1 showed an inhibition % (higher = more inhibition) of 79.1%. Cc1nc(NC(=O)c2ccccc2)sc1-c1csc(Nc2cccc(Cl)c2C)n1 was tested, and the inhibition % (higher = more inhibition) was -61.4%. Cc1cc(NC(=O)c2cccc(C)c2C)n(-c2nc3ccccc3[nH]2)n1 showed an inhibition % (higher = more inhibition) of 3.97%. With COc1ccc(-n2nc(C(=O)NCC(=O)Nc3cccc(OC)c3)c3ccccc3c2=O)cc1 the inhibition % (higher = more inhibition) was 8.99%.

Reference: PubChem BioAssay AID651551 (Sanford-Burnham Center for Chemical Genomics, 2012)
